Data taken from PubChem BioAssay AID1851 (National Center for Advancing Translational Sciences (NCATS), 2009).
Where “and” joins values, the source holds several entries; their conditions need not be identical. Equal entries are not always repeated. Out of some 16,000 compounds screened, about 4,000 (25%) were called active. About 26% were inconclusive and are not listed. The call rests on the fitted dose curve; in most records, active means well fitted curve in the direction sought with a large enough effect; inconclusive means small, poorly fitted or top-dose-only effect, or effect the other way; inactive means no such curve, though single readings can be large or run the other way. Only a sample is shown. A structure can be active in one record and inactive in another.

molecular target: Cytochrome P450 2C9 (Homo sapiens) (UniProt P11712); assay: Cytochrome panel assay with activity outcomes; settings: recombinant CYP, pro-luciferin dealkylation, luminescence, p450-cyp2c9; series mostly up to 57.1 µM; activity, negative = inhibition: at the top concentration
On the % scale 0 is the no-effect control and ±100 the full control effect.

Cytochrome P450 2C9 (Homo sapiens), sequence (P11712 whole entry, looked up): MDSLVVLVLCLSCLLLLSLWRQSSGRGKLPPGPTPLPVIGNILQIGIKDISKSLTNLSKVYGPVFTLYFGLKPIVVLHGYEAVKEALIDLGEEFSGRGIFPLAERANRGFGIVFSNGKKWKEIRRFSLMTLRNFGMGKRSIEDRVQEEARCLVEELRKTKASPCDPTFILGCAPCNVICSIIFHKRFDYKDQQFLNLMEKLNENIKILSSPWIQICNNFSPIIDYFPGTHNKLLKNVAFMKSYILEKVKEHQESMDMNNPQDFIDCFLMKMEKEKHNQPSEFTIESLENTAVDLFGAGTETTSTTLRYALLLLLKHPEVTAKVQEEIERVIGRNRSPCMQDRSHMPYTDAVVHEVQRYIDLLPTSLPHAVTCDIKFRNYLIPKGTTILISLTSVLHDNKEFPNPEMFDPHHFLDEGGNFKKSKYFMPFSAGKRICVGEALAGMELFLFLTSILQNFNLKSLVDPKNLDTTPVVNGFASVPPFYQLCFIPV

| SMILES | activity, negative = inhibition | AC50 |
| --- | --- | --- |
| O=C(O)C1=C/C(=C(/c2ccccc2)c2cc(C(=O)O)c(O)c3ccccc23)c2ccccc2C1=O | 1.25% [at 11.4 µM] (inactive) and -1.88% [at 11.4 µM] (inactive) | – |
| CCN(CC)CCn1c(=S)[nH]c2cc3c(cc2c1=O)OCO3 | – | inactive |
| CCOC(=O)C1=C(C)N=C2c3ccccc3C(=O)C2C1c1ccc(Cl)cc1 (configuration not stated) | – | 0.562 µM (active) |
| Cc1ccc(C(C2C(=O)CC(C)(C)CC2=O)C2C(=O)CC(C)(C)CC2=O)s1 | – | 28.2 µM (active) |
| COc1ccc(-c2nc3cnc(N4CCN(C)CC4)nc3n(Cc3ccc(F)cc3)c2=O)cc1 | 18.1% (inactive) | – |
| CSCC[C@H](NC(=O)CC(C)(C)C)c1nc2ccccc2[nH]1 | – | 14.1 µM (active) |
| O=C(c1cc(C(F)(F)F)cc(C(F)(F)F)c1)N1CCC[C@@]2(CCN(Cc3nccs3)C2)C1 | -1.58% (inactive) | – |
| C[C@H]1[C@@H](O)[C@@H](C)\C=C/C=C\C=C/C=C\C=C/C=C\C=C/[C@@H](O[C@H]2O[C@@H](C)[C@@H](O)[C@@H](N)[C@@H]2O)C[C@@H]2O[C@](O)(C[C@@H](O)C[C@@H](O)[C@@H](O)CC[C@@H](O)C[C@@H](O)CC(=O)O[C@H]1C)C[C@@H](O)[C@H]2C(=O)O (stereo in doubt) | -2.12% [at 25.6 µM] (inactive) | – |
| CC(C)NC(=O)N1CCC2(CC1)CCN(C(=O)c1cccc(F)c1)CC2 | 27.3% (inactive) | – |
| CN[C@]1(C)[C@H]2CC[C@@H](C2)C1(C)C | -5.41% [at 25.6 µM] (inactive) | – |
| COCCN(C(=O)Nc1ccc(OC)cc1OC)C1CCN(C(C)=O)CC1 | -16.3% (inactive) | – |
| Cc1ccc2nc(SCc3nnc(-c4ccccc4[N+](=O)[O-])o3)c(C#N)cc2c1 | – | 0.794 µM (active) |
| O=C(O)c1nc(-c2ccccc2)[nH]c1C(=O)O | -21.7% [at 11.4 µM] (inactive) | – |
| O=C(O)[C@H]1CN[C@H](C(=O)O)C1 | – | inactive |
| CSc1n[nH]c(-c2sccc2OCc2ccc(C)cc2)n1 | – | 5.01 µM (active) |
| O=C(Nc1ccc2c(c1)OCCO2)c1cc2sccc2n1Cc1ccc(F)cc1 | – | 3.55 µM (active) |
| Cc1ccc(CCN2CC(C(=O)NC3CCCC3)CC2=O)cc1 (configuration not stated) | -15.5% (inactive) | – |
| c1nc(NCCc2cnc[nH]2)c2[nH]cnc2n1 | -20.1% [at 11.4 µM] (inactive) | – |
| CCNS(=O)(=O)c1ccc(NC(=O)c2cc(C(F)(F)F)nn2C)cc1 | 3.85% (inactive) | – |
| CS(=O)(=O)N1CCC2(CC1)CN(C(=O)Nc1cccc(C#N)c1)C2 | -4.82% (inactive) | – |
| CCSC1=C(C#N)C2(CCCCC2)C(C#N)=C(N)N1 | – | 2.82 µM (active) |

| SMILES | activity, negative = inhibition | AC50 |
| --- | --- | --- |
| CC(CCc1ccccc1)NS(=O)(=O)c1ccccc1 (configuration not stated) | – | 3.98 µM (active) |
| O=S(=O)(c1ccccc1)N1CCC2(CCN(Cc3ccccc3)CC2)CC1 | – | inactive |
| CCOC(=O)Cc1cc(=O)n2[nH]c(C)c(C#N)c2n1 | -6.59% (inactive) | – |
| O=C(Nc1ccc2ccccc2c1)c1onc2c1CCCC2 | -24.2% (inactive) | – |
| Cc1cc(C(=O)NNC(=S)NC(C)c2ccccc2)c2ccccc2n1 (configuration not stated) | – | 3.16 µM (active) |
| O=C1c2ccccc2C(=O)N1CCCCN(C(=O)c1ccc([N+](=O)[O-])cc1)c1ccc(Cl)cc1 | – | 1.78 µM (active) |
| Cc1nc2cccc([N+](=O)[O-])c2n1CCCN(C)C | -4.5% [at 11.4 µM] (inactive) | – |
| CCCc1nnc(SCC(=O)N2C(C)CCCC2C)n1CCCOC (configuration not stated) | -13.8% (inactive) | – |
| O=C(NC(NC(=S)Nc1cc(Cl)ccc1Cl)C(Cl)(Cl)Cl)c1ccco1 (configuration not stated) | – | 0.0447 µM (active) |
| CCO[P@]1(=O)OC[C@@H]2O[C@H](n3cnc4c(N)ncnc43)[C@H](O)[C@@H]2O1 | -1.07% [at 11.4 µM] (inactive) | – |
| COc1ccc(-c2ccc(=O)n(CC(=O)Nc3nnc(C(C)C)s3)n2)cc1OC | – | 14.1 µM (active) |
| O=C(O)[C@@H]1CCCN1Cc1ccc2c(c1)OCO2 | -5.38% [at 11.4 µM] (inactive) | – |
| O=S(=O)(c1ccccc1)N1CCC2(CC1)CN(Cc1ccccc1)C2 | 1.78% (inactive) | – |
| COCC(=O)N1CCC2(CCCN(C(=O)Nc3cccc(F)c3)C2)CC1 | -2.36% (inactive) | – |
| CCCS(=O)(=O)N1CCCC(C(=O)NCCCN2CCN(c3ccc(F)cc3)CC2)C1 (configuration not stated) | 2.11% (inactive) | – |
| Nc1nc(SCC(=O)O)[nH]c(=O)c1N | -6.53% [at 11.4 µM] (inactive) | – |
| Cc1cccc(-n2nc([N+](=O)[O-])c(=NCc3cccnc3)n2O)c1 | – | 10 µM (active) |
| COc1ccc(/C=C2\OC(=O)c3c(OC)cccc32)cc1OC | -28.5% (inactive) | – |
| Nc1ccc(Nc2ccccc2)cc1 | – | 8.91 µM (active) |
| COC(=O)c1ccc(C#CC(NP(=O)(c2ccccc2)c2ccccc2)c2ccccc2)cc1 (configuration not stated) | – | 10 µM (active) |
| COc1ccc(C(=O)N2CCC3(CCCN(CC(C)C)C3)CC2)cc1 | 6.29% (inactive) | – |

| SMILES | activity, negative = inhibition | AC50 |
| --- | --- | --- |
| O=c1cc(-c2ccccc2)oc2cc(O)c(O)c(O)c12 | 3.94% (inactive) | – |
| CN(C)c1ccc(-c2cncnc2-n2ccnc2)cc1 | 15.2% [at 2.29 µM] (inactive) | – |
| Cc1noc(C)c1-c1nc(NC2CCNCC2)c2ccccc2n1 | 13% [at 2.29 µM] (inactive) | – |
| O=c1cc(N2CCC(Cc3ccccc3)CC2)[nH]c(=O)n1C1CCCCC1 | – | 12.6 µM (active) |
| COc1ncc2nc(C)c(=O)n(-c3ccccc3)c2n1 | -12.6% (inactive) | – |
| CCOc1ncnc2c1oc1nc(CC(C)C)c3c(c12)CC(C)(C)OC3 | – | 20 µM (active) |
| Cc1ccccc1OCC(=O)Nc1sc(C(=O)Nc2cccc(C)c2C)c(C)c1C#N | -1.71% (inactive) | – |
| CN(C)CCn1nnnc1SCC1=C(C(=O)O)N2C(=O)[C@@H](NC(=O)Cc3csc(N)n3)[C@@H]2SC1 | -7.71% [at 25.6 µM] (inactive) | – |
| CC(=O)N[C@@H]1CONC1=O | -5.39% [at 11.4 µM] (inactive) | – |
| CC(=O)NCCNc1ncnc2ccc(-c3cccc(NS(C)(=O)=O)c3)cc12 | -12.9% [at 2.29 µM] (inactive) | – |
| COc1cccc(Nc2ncc3nc(CCc4ccccc4)c(=O)n(C4CC4)c3n2)c1 | 24.2% (inactive) | – |
| CCCC(=O)Nc1ccc(C(=O)/C=C/c2ccc(SC)cc2)cc1 | – | 1.78 µM (active) |
| CN1CCN(C(=O)c2ccc3c(=O)n4c(nc3c2)CCCCC4)CC1 | -8.69% (inactive) | – |
| C[C@@H](C(=O)Nc1ccc2ccccc2c1)[C@H]1C[C@]1(C)[C@H](NS(=O)(=O)c1ccc2ccccc2c1)c1ccccc1 | 6.98% (inactive) | – |
| C=CCSc1nc2c(sc3nc(C)cc(C)c32)c(=O)[nH]1 | – | 7.94 µM (active) |
| NCCCc1c(-c2ccccc2)nc(N)[nH]c1=O | -12.1% [at 11.4 µM] (inactive) | – |
| CS(=O)(=O)N1CCC[C@@]2(CCN(Cc3nccs3)C2)C1 | -13.9% (inactive) | – |
| O=C(OCCN1CCCCC1)c1c[nH]c2ccccc12 | – | inactive and 2 µM (active) |
| COc1cc(OC)c(C2N(c3cc(C)on3)C(=O)C3CCCN32)cc1OC (configuration not stated) | 12.9% (inactive) | – |
| O=C1CC(c2ccc3c(c2)OCO3)Sc2nc3ccccc3n21 (configuration not stated) | – | 3.16 µM (active) |
